Reference: PubChem BioAssay AID651820 (National Center for Advancing Translational Sciences (NCATS), 2012)
Out of some 340,000 compounds screened, about 12,000 (3.5%) were called active. Inconclusive results (about 18%) are left out. What follows is part of a selection rich in actives, with near analogues and random picks from the rest. Values without a mark were called inactive. The call rests on the fitted dose curve; in most records, active means well fitted inhibition curve with a large enough effect; inconclusive means small, poorly fitted or top-dose-only effect, or another doubt; inactive means no such curve, though single readings can be large or run the other way.

Experiment: qHTS Assay for Inhibitors of Hepatitis C Virus (HCV)
Conditions: Huh7.5.1 HCVcc-Cre infection, luciferase reporter, 44 h; series mostly up to 41.8 µM; activity change, negative = inhibition: at the top concentration
How it was run: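 Compounds are dispensed onto cells plated 4 h earlier at 1,000 per well, with HCVcc-Cre virus (about 0.5 moi) added next. Following 44 h of culture, luminescent signal is measured for 15 sec after 15 min with substrate at room temperature.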
On the % scale 0 is the no-effect control and ±100 the full control effect; potency means the concentration at half of the fitted maximal effect.

Structure (SMILES) | activity change, negative = inhibition [%] | Potency
CC1CCCCN1CCCNC(=O)Cn1ncc2c([nH]c3ccccc32)c1=O (stereo not drawn) | 12.5 | 
N#Cc1cccc(NC(=O)COC(=O)c2ccccc2C(=O)c2ccc(Cl)c([N+](=O)[O-])c2)c1 |  | 10 µM (active)
Cn1c(=O)c2c(nc(Br)n2CCSc2nc3ccccc3o2)n(C)c1=O | -24 | 
Cc1ccc2nc(-c3ccc(NC(=O)c4cccnc4)cc3)oc2c1 |  | 10 µM (active)
COc1ccc(S(=O)(=O)N(C)CC(=O)NCCCN2CCOCC2)cc1Cl | 1.4 | 
Cc1occc1-c1nnc(SCC(=O)NC2CCCCC2)o1 | -19.8 | 
COc1ccc(-c2nn(C)c(=O)c3ccccc23)cc1NC(=O)COc1ccccc1 |  | 10 µM (active)
CCN1CCN(C(=O)N(Cc2ccc(Cl)cc2)S(=O)(=O)c2ccc(C)cc2)CC1 | 13.5 | 
CCCCN(C(=O)C(CCSC)N1C(=O)c2ccccc2C1=O)c1c(N)n(CCC)c(=O)[nH]c1=O (stereo not drawn) | 15.1 | 
CCN(CC(=O)Nc1c(F)cccc1F)C(=O)CN1c2cccc3cccc(c23)S1(=O)=O | 15.1 | 
CCOc1cc(/C=C(\C#N)c2nc(-c3cccs3)c(NC(C)=O)s2)ccc1O |  | 0.891 µM (active)
COc1cccc(-c2nc3cc(C)ccc3o2)c1 | 15.5 | 
COc1ccc(C(=O)COC(=O)c2c(C)noc2C)cc1Cl | -8.16 | 
CC(NS(=O)(=O)c1ccc(Br)cc1)C(=O)NCC1CCCO1 (stereo not drawn) | -15.1 | 
O=C(NCc1cccs1)C1CCN(S(=O)(=O)c2ccc(Cl)cc2)CC1 | -19.5 | 
CCN(CC)C(CNC(=O)CSc1nnnn1-c1cccc(F)c1)c1ccco1 (stereo not drawn) |  | 25.1 µM (active)
CN(CC(=O)NCc1ccc2c(c1)OCO2)CC(=O)Nc1ccc(F)c(F)c1F | 7.62 | 
CN(Cc1ccc(CNC[C@H]2O[C@@H](n3cnc4c(N)ncnc43)[C@H](O)[C@@H]2O)o1)S(C)(=O)=O | 35.2 | 
COc1ccc(Cl)cc1C(=O)NCC#N | -16 | 
Nc1ncnc2c1ncn2[C@@H]1O[C@H](CNCc2cccn2-c2nccs2)[C@@H](O)[C@H]1O | 7.72 | 
COc1cccc(NC(=O)c2ccc(Cn3cc([N+](=O)[O-])cn3)o2)c1 | -3.39 | 
CCCCCCCCCCOC(=O)Cn1c(COc2ccc(C)cc2)[n+](C)c2ccccc21 |  | 31.6 µM (active)
c1ccc(CSCCc2ccncc2)cc1 | -1.66 | 
Cc1ccc(S(=O)(=O)N2CCN(C(=O)c3ccc(-n4cncn4)c([N+](=O)[O-])c3)CC2)cc1 | -1.61 | 
CC(C)N(C(=O)CSc1nnc(NC2CC2)s1)c1ccccc1 | 10.8 | 

Structure (SMILES) | activity change, negative = inhibition [%] | Potency
COc1ccc(Cl)cc1NC(=O)COc1ccc2c(c1)OCO2 | -5.11 | 
COc1ccc(CCNC(=O)c2ccc3c(c2)NC(=O)C(N2CCOCC2)S3)cc1OC (stereo not drawn) | -4.67 | 
CCn1c2c(c3ccc(OC)cc31)CCCC2=O |  | 1.26 µM (active)
Cc1nc(N)nc(Cl)c1CCC1OCCO1 | 4.05 | 
COc1ccc(-c2nnc(-c3ccc4ccccc4c3)o2)cc1 | 7.69 | 
CCOC(=O)/C=C/c1ccc(C(F)(F)F)cc1S(=O)(=O)NC(C)(C)C | 4.83 | 
CC(C)(C)OC(=O)N/N=C/c1cn(-c2ccccc2)nc1-c1cccnc1 | -16.7 | 
O=C(Nc1ccncc1)c1ccc(Cl)c([N+](=O)[O-])c1 | -0.941 | 
COc1ccc(S(=O)(=O)N2CCOCC2)cc1NC(=O)CSc1nnc(NC2CC2)s1 | 6.7 | 
CCCCn1c(N)c(N(CCC(C)C)C(=O)c2ccc(COc3ccccc3)o2)c(=O)[nH]c1=O | -10.5 | 
Cc1csc(NC(=S)Nc2cccc(Cl)c2)n1 |  | 12.6 µM (active)
O=C(O)c1cc(S(=O)(=O)Nc2ccc3cn[nH]c3c2)ccc1Br | 7.46 | 
CS(=O)(=O)c1ccc(Cl)c(NC(=O)COC(=O)c2cccc(S(=O)(=O)N3CCCC3)c2)c1 | 8.03 | 
Cc1cc(C(=O)OCC(=O)Nc2c(F)cccc2F)c(C)n1C1CC1 | 13.6 | 
O=C(CCC(=O)c1ccccc1)NCc1cccc(C(F)(F)F)c1 | -0.719 | 
COc1cc2ccccc2cc1C(=O)N(CCN(C)C)c1nc2c(F)cccc2s1 |  | 14.1 µM (active)
CC(C)(C)S(=O)(=O)N1Cc2cc(CO)cc(CCO)c2[C@H]1CCO | 13.6 | 
NC(=O)c1ccc(NC(=O)COC(=O)c2ccc([N+](=O)[O-])cc2)cc1 | 11.3 | 
Clc1ccc(CN2CCN(/N=C/c3cccnc3)CC2)cc1 | -3.56 | 
O=C(/C=C/c1cccc([N+](=O)[O-])c1)OCC(=O)N1CCOCC1 | -1.47 | 
CN(CCc1ccccc1)C(=O)c1cccc(NC(=O)Cc2cccc(NC(=O)C3CCCN(C(=O)CCc4ccccc4)C3)c2)c1 (stereo not drawn) |  | 0.794 µM (active)
COc1ccc([N+](=O)[O-])cc1-c1nc2ccccc2nc1-c1ccccc1 | -2.01 | 
CCOc1cc(N2CCOCC2)c(OCC)cc1NC(=O)c1ccc(C)s1 |  | 25.1 µM (active)
CN(CC(=O)NCCc1ccc(F)cc1)CC(=O)Nc1ccc(F)c(F)c1F | -17 | 
Cc1nc(/N=C(\N)NC(=O)NC2CCCCC2)nc2ccccc12 |  | 11.2 µM (active)

Structure (SMILES) | activity change, negative = inhibition [%] | Potency
O=C(NC1CCCCC1)c1cc([N+](=O)[O-])ccc1N1CCOCC1 | -8.15 | 
COc1ccc(CNC(=O)CN2C(=O)c3ccccc3S2(=O)=O)cc1 | -10.1 | 
O=C(O)Cc1ccc(NC(=O)Nc2cccc3ccccc23)cc1 | 6.08 | 
COc1ccc(C)cc1S(=O)(=O)NC1CCCCC1 | 14.2 | 
Cc1cn(C2CC(O)C(CO)O2)c(=O)n(CCCc2ccccc2)c1=O (stereo not drawn) | 34.1 | 
CCc1nnc(NC(=O)c2cc(S(=O)(=O)N3CCCCC3)ccc2C)s1 | 9.73 | 
COc1ccc(-c2nn(-c3ccccc3)cc2C(=O)Nc2nccs2)cc1OC |  | 2.51 µM (active)
CCOC(=O)C1CCCN(C(=O)CSc2nnc3nc(C)cc(C)n23)C1 (stereo not drawn) | -5.06 | 
CN(C)/N=C/c1cn(-c2ccccc2)nc1-c1cccnc1 | -5.06 | 
COc1ccc(CCNC(=O)C(=O)NCC2OCCN2S(=O)(=O)c2cccs2)cc1OC (stereo not drawn) | -16.4 | 
Cc1cc(NC(=O)CSc2nnnn2-c2ccc(F)cc2)no1 | 16.5 | 
CCOC(=O)c1ccccc1C(=O)N1CCOCCOCCOCC1 | 6.73 | 
COc1ccc(CNCCc2ccc3c(c2)OCO3)c(OC)c1OC | 13.6 | 
Cc1c(NC(=O)CN(C)CC(=O)Nc2ccc(F)c(F)c2F)c(=O)n(-c2ccccc2)n1C | 2.52 | 
CCOC(=O)c1ccc(NC(=O)C2CC(=O)N(c3ccc4c(c3)OCCO4)C2)cc1 (stereo not drawn) | 7.75 | 
CCOc1ccc(S(=O)(=O)N2CCN(C(=O)c3oc4ccccc4c3C)CC2)cc1 | -5.95 | 
O=C(Cn1cnc2ccccc2c1=O)Nc1cccc(S(=O)(=O)N2CCCCC2)c1 |  | 11.2 µM (active)
CCn1c(/C=N/NC(=O)c2ccc(OC)cc2)nc2ccccc21 |  | 17.8 µM (active)
C/C(=N\NC(=S)Nc1ccc(C)cc1)c1cc2ccccc2o1 |  | 10 µM (active)
COc1ccccc1CNC(=O)c1ccc(CS(=O)(=O)c2ccccc2)o1 | 5.83 | 
Cc1ccc(Cl)c(OCC(=O)N(C)CC(=O)Nc2ccc(N3CCOCC3)cc2)c1 | -13.6 | 
COc1ccc(NC(=O)CN(C)C(=O)/C=C/c2cn(Cc3ccccc3)nc2-c2cccnc2)cc1 | 3.26 | 
CCCOc1ccc(-c2nc(N)n[nH]2)cc1 | 9.2 | 
